Sampled rows, rich in hits. Any-hit rate of the full collection: about 1.9%.
TNF death inh: TNF-alpha cell death inhibition in Jurkat FADD-/- cells; 220,000 compounds, 0.068% hits; activation (protection from cell death), % at 10 µM; Jurkat FADD-/- TNF necroptosis rescue, ATP luminescence, 24 h; 0 = TNF only, 100 = no-TNF cells;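 active means activation, meaning protection from cell death, of at least 50% relative to plate controls; inactive means activation below 50%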;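 further: necroptosis triggered by 40 ng/mL TNF-alpha added together with compound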
HSF1 activator: increases HSF-1 driven luciferase reporter signal; NIH3T3-HGL HSF-1 luciferase reporter, MG132, 8 h; 100% = twice DMSO control signal; 300,000 compounds, 1.7% hits; activation, % at 9 µM; AID 504408;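 active means mean replicate activation of at least 50% with a set share of replicates each reaching 50%; inconclusive means only one of those two conditions met; inactive means mean below 50% and too few replicates reaching it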;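 further: 0% = median of the neutral control wells and 100% = twice that signal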
Hsp70 act: transcriptional activators of Hsp70; HeLa Hsp70 promoter luciferase reporter, luminescence; scaled: vehicle 0, proteasome-inhibitor control 100%; activation, % at 10 µM; 200,000 compounds, 0.04% hits;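 active means activation above the mean across all tested compounds plus 3 SD, cutoff set per campaign, cut at about 5.5% in these data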;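 further: 100% = MG132 at 30 µM as the positive control and 0% = DMSO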
L929 necroptosis: L929 zVAD cell death inhibition. viability rescue, % at 10 µM. 220,000 compounds, 0.38% hits. L929 zVAD necroptosis rescue, ATP luminescence, 24 h; with zVAD 60 µM;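 active means activation, scaled between plate controls, above about 75%, limit read from the data; inactive means activation under that limit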;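 further: 0% = zVAD with DMSO and 100% = DMSO alone without zVAD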
Numbers without * were called inactive.

`Cc1nnnn1/C(=C\c1ccccc1)C(=O)OCC(=O)NC1CCCCC1` gave HSF1 activator 78*.
Screening Cc1ccc(OCCn2cc(/C=C/C(=O)O)c3ccccc32)cc1 returned HSF1 activator 0.
`O=C1CC(c2ccco2)CC(O)=C1C=Nc1cc(Cl)ccc1Cl` (centres undefined) gave TNF death inh 2, HSF1 activator 11, Hsp70 act 0 and L929 necroptosis 1.
Screening Cc1nnc(SCC(=O)c2ccc(Br)cc2)s1 returned TNF death inh 14, HSF1 activator 67*, Hsp70 act 0 and L929 necroptosis 2.
CSc1ccccc1-c1nnc(-c2ccc(Cl)cc2Cl)o1 was read as TNF death inh -3, HSF1 activator 54*, Hsp70 act 0 and L929 necroptosis 0.
CC(=O)N1CCc2cc(S(=O)(=O)NCCC(=O)Nc3cccc(C)c3)ccc21 was read as TNF death inh -1, HSF1 activator 11, Hsp70 act 0 and L929 necroptosis 1.
`COc1ccc(-c2nnn(CC(=O)NCCc3c[nH]c4ccccc34)n2)cc1OC` gave TNF death inh -7, HSF1 activator -5, Hsp70 act 0 and L929 necroptosis 0.
CN1CCN(C(=O)c2ccccc2-c2ccccc2C(=O)O)CC1 was read as TNF death inh 0, HSF1 activator 13, Hsp70 act 0 and L929 necroptosis 1.
Cc1nnc(SCC(=O)N(C)c2ccccc2)n1Cc1ccccc1 was read as TNF death inh 0, HSF1 activator 1, Hsp70 act 0 and L929 necroptosis 1.
Screening Cc1ccccc1Nc1nc(N)nc(-c2oc3ccccc3c2C)n1 returned TNF death inh -2, HSF1 activator 72* and L929 necroptosis 1.
CC(Cc1ccco1)NC(=O)c1ccc(C(F)(F)F)cc1 (centres undefined) was read as HSF1 activator 66*.
Screening C/C(=N\Nc1cccc2cccnc12)c1ccccc1O returned TNF death inh 1, HSF1 activator 54*, Hsp70 act 0 and L929 necroptosis 7.
For CC(=O)N1CCC2(CC1)NC(=O)N(c1ccccc1)N2 the results were TNF death inh 1, HSF1 activator 59*, Hsp70 act 0 and L929 necroptosis -1.
Screening CCOc1cc(/C=C2/NC(=O)N(Cc3ccccc3F)C2=O)ccc1O returned TNF death inh -7, HSF1 activator 86*, Hsp70 act 0 and L929 necroptosis 1.
`O=C(Cn1ncc(Cl)c(Cl)c1=O)N1CCOCC1` gave TNF death inh 18, HSF1 activator 15, Hsp70 act 1 and L929 necroptosis 4.
C=CCn1c(SCC(=O)NC2CCCC2)nc2scc(-c3ccco3)c2c1=O was read as TNF death inh 2, HSF1 activator 61*, Hsp70 act 0 and L929 necroptosis 0.
Screening O=[N+]([O-])c1c(Nc2ccc(O)cc2)cc(Cl)c2nonc12 returned HSF1 activator 132*.
CCOC(=O)c1cnn(-c2ccc(C(F)(F)F)cn2)c1N was read as TNF death inh -1, HSF1 activator 61*, Hsp70 act 0 and L929 necroptosis 1.
Screening O=C(Nc1ccc2c(c1)CCC2)c1cccc(OC(F)F)c1 returned HSF1 activator 82*.
`CCCc1nc2ccc(NC(=O)c3cccs3)cc2c(=O)n1Cc1ccccc1Cl` gave TNF death inh 5, HSF1 activator 61*, Hsp70 act 0 and L929 necroptosis 1.
`COc1ccc(C(F)(F)F)cc1NC(=O)c1nc2nc(C)cc(C(F)F)n2n1` gave TNF death inh -2, HSF1 activator 17, Hsp70 act -1 and L929 necroptosis 0.
`Cc1ccc(CN(c2ccc(C(=O)N3CCCC3)cc2)S(C)(=O)=O)cc1` gave TNF death inh -2, HSF1 activator 5, Hsp70 act 0 and L929 necroptosis 2.
For Cc1cc(-c2ccccc2)nc(N/N=C/c2ccccc2F)n1 the results were HSF1 activator 24.
`O=C(NCCc1ccc(F)cc1)Nc1ccc2c(c1)OCO2` gave TNF death inh 3, HSF1 activator 22, Hsp70 act 0 and L929 necroptosis 0.
For COC(=O)c1ccc(Cn2nnc3ccccc32)cc1 the results were TNF death inh 5, HSF1 activator 5 and L929 necroptosis 0.
For COc1cc2c(cc1NC(=O)CSc1ccc(C)cc1)oc1ccccc12 the results were TNF death inh 0, HSF1 activator 15, Hsp70 act 0 and L929 necroptosis 1.
Cc1cn(Cc2ccccc2Cn2cc(C)c(=O)[nH]c2=O)c(=O)[nH]c1=O was read as TNF death inh 1, HSF1 activator 71* and L929 necroptosis 0.
Screening COc1cc(C(=O)Nc2ccc(S(=O)(=O)N(C)c3ccccc3)cc2)cc(OC)c1OC returned TNF death inh 1, HSF1 activator 102*, Hsp70 act 0 and L929 necroptosis 1.
Screening NC(CSCc1cccc(Br)c1)C(=O)O (centres undefined) returned TNF death inh 0, HSF1 activator 79*, Hsp70 act 0 and L929 necroptosis 2.
Screening Nc1ccccc1SC1CC(=O)N(Cc2ccccc2)C1=O (centres undefined) returned TNF death inh 1, HSF1 activator -3, Hsp70 act 0 and L929 necroptosis 0.
Screening S=C(Nc1ccccc1)N1CCC(C2CCN(C(=S)Nc3ccccc3)CC2)CC1 returned TNF death inh 2, HSF1 activator -2 and L929 necroptosis 1.
`O=C(CCn1c(=S)oc2ccccc21)N1CCCCC1` gave TNF death inh 7, HSF1 activator 54*, Hsp70 act 0 and L929 necroptosis 0.
`Cc1cc(-n2c(SCC(=O)NCCC3=CCCCC3)nc3n[nH]c(C)c3c2=N)ccc1Cl` gave HSF1 activator 34.
For CCCCNC(=O)c1ccc(NC(=O)C2CCCO2)cc1 (centres undefined) the results were TNF death inh 1, HSF1 activator 7, Hsp70 act 0 and L929 necroptosis 0.
Screening N=c1c2ccccc2nc2n1CCCCCCCCCCC2 returned HSF1 activator -6.
`Cn1c(CN2CCCCC2)nc2cc(NS(=O)(=O)c3ccc(Cl)cc3)ccc21` gave TNF death inh -2, HSF1 activator 11, Hsp70 act 0 and L929 necroptosis 1.
`Cc1ccc(CNC(=O)C(=O)NCC2CCCN2S(=O)(=O)c2cccs2)cc1` (centres undefined) gave HSF1 activator 1.
`CCCCN(C(=O)/C=C/c1ccco1)c1c(N)n(CCC)c(=O)[nH]c1=O` gave TNF death inh 0, HSF1 activator 76*, Hsp70 act 0 and L929 necroptosis 2.
